# Laboratory results published in PubChem BioAssay (NCI).
# Compounds without any hit were thinned out: in the full panel of roughly 79,000, 15% have a hit. Unmarked numbers belong to inactive results. The source made the active and inactive calls. Rule as the data show it: active = growth inhibition above about 70%; inactive = the rest.
# Tests used:
# [1] = NCI Yeast Anticancer Drug Screen. Data for the rad50 strain (AID 155);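 also: 0% = growth of vehicle-only cultures of the same strain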; conditions: S. cerevisiae rad50 strain growth inhibition; at 50.0 µM; active compounds read high
# How it was run: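 Relative growth inhibition (compound vs vehicle) was measured in yeast with a defined repair-gene alteration.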
# [2] = NCI Yeast Anticancer Drug Screen. Data for the mec2-1 strain (AID 157); conditions: S. cerevisiae mec2-1 strain, at 50.0 µM, active compounds read high
# How it was run: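 Test agents were screened against the mec2-1 yeast strain, with defined DNA repair or cell cycle alteration. Growth was scored as inhibition against vehicle-only controls.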
# [3] = NCI Yeast Anticancer Drug Screen. Data for the sgs1 mgt1 strain (AID 161);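 also: 0% = growth of cultures given vehicle only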; conditions: S. cerevisiae sgs1 mgt1 strain, at 50.0 µM, active compounds read high
# How it was run: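 Inhibition of yeast growth, normalised to vehicle-treated controls, is reported for a strain bearing genetic alterations in DNA damage repair.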
# [4] = NCI Yeast Anticancer Drug Screen. Data for the cln2 rad14 strain (AID 165);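 also: 0% = growth equal to vehicle treated cultures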; conditions: S. cerevisiae cln2 rad14 strain, at 50.0 µM, active compounds read high
# How it was run: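 Growth of compound-exposed yeast (cln2 rad14 genotype) measured and expressed as inhibition relative to vehicle.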
# [5] = NCI Yeast Anticancer Drug Screen. Data for the bub3 strain (AID 167); conditions: S. cerevisiae bub3 mutant strain, at 50.0 µM, active compounds read high
# How it was run: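 Screening used yeast with an engineered genetic alteration affecting cell cycle control. Compound-exposed cultures were compared with vehicle cultures, and reduced growth was taken as inhibition.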
# [6] = NCI Yeast Anticancer Drug Screen. Data for the mlh1 rad18 strain (AID 175); conditions: S. cerevisiae mlh1 rad18 strain growth inhibition; at 50.0 µM; active compounds read high
# How it was run: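 In this whole-cell yeast screen, a strain with altered DNA damage repair is challenged with compound, and its growth is measured against matched vehicle-treated controls.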
Compound,growth inhibition [1],growth inhibition [2],growth inhibition [3],growth inhibition [4],growth inhibition [5],growth inhibition [6]
Cc1cccc(C)c1NC(=S)/N=C/C1=C(O)c2ccccc2C1=O,-36.8%,-17.2%,-10.2%,13.8%,-7.5%,23.6%
COc1ccccc1N1C(Cl)C(=O)C1c1c[nH]c2ccccc12 (stereo unspecified),26.9%,-40.3%,-28.7%,4.4%,-26.6%,-34.9%
O=c1oc2ccccc2c(O)c1Cc1cccc(Cc2c(O)c3ccccc3oc2=O)c1,11.9%,5.05%,4.9%,9.3%,-11.3%,5%
O=S(Nc1ccc(Cl)cc1)c1ccccc1 (stereo unspecified),10%,10.9%,31.1%,4.1%,18.1%,2.3%
Cc1ccc(CNC(=S)NC2CCCCC2)cc1C,87.6% (active),96% (active),94.2% (active),83.5% (active),90% (active),96.3% (active)
Cc1cc([N+](=O)[O-])ccc1NS(=O)(=O)c1ccccc1,24.9%,39.5%,42.9%,15.5%,18.1%,36.6%
Cc1cc(O)c([N+](=O)[O-])cc1C,-8.05%,-1.85%,-15.2%,-1.75%,3.75%,-3.55%
COC(=O)Cc1nn2c(nc1=O)sc1ccc3ccccc3c12,-16.7%,-3.05%,3.3%,1.25%,-3.8%,-17.2%
CNC(=S)NNc1ncnc2c1ncn2-c1ccc(C)cc1,-30.4%,6.3%,5.45%,29.7%,11.4%,4.25%
CCN(Cc1ccc(CN(CC)C(=O)c2c(-c3ccccc3)noc2C)cc1)C(=O)c1c(-c2ccccc2)noc1C,13.6%,-8.1%,5.1%,17.8%,0.2%,-13.6%
BrC/C(=N\N1CCCCC1)c1ccc(Br)cc1,6.55%,-7.95%,-8.05%,24.6%,16.6%,14%
CC1CCCC(C)(c2ccccc2)/C1=N\Nc1ccc([N+](=O)[O-])cc1[N+](=O)[O-] (stereo unspecified),36.2%,13.9%,9.65%,18%,2.1%,29.9%
COC[N+](C)(C)C,-2.55%,-6.25%,-7.6%,2.4%,7.2%,10.5%
COc1cccc(S(=O)(=O)c2c(C)cc(C)cc2C)c1,-12.7%,-12.6%,-12.8%,-42%,1.1%,-12.8%
CC(C)=CCN(N=O)c1ncnc2nc[nH]c12,-10.1%,31.1%,-24.8%,-2.5%,18.9%,9.85%
COc1nc(NC2OCC(O)C(O)C2O)c(Br)c(=O)n1C (stereo unspecified),4.9%,-10.4%,14.2%,11.8%,17.5%,13%
C(=Nc1ccc(N2CCOCC2)cc1)c1ccc2c(c1)OCO2,-15.4%,-7%,-15.2%,-49.5%,-21.7%,-22%
CCN(CC)CCOC(=O)c1ccc(NC(=O)OCCC(C)(C)CCOC(=O)Nc2ccc(C(=O)OCCN(CC)CC)cc2)cc1,6.85%,-18.4%,-9.25%,-23.6%,8.25%,16.2%
O=C1c2cc(Cl)ccc2-c2ccc(Cl)cc21,2.75%,2.85%,-4.85%,-11.8%,-1.2%,1.05%
O=C1CN(c2cccc(C(F)(F)F)c2)C(=O)CN1/N=C/c1ccc(O)c(O)c1,3.4%,-0.1%,-5.3%,-2.3%,2.4%,27.6%
CC1=C(C)CN(CCC(=O)O)C(C(N)=O)C1 (stereo unspecified),-11.9%,-2.3%,-3.8%,17.5%,18.5%,-10.1%

Compound,growth inhibition [1],growth inhibition [2],growth inhibition [3],growth inhibition [4],growth inhibition [5],growth inhibition [6]
CCC(=O)Nc1nc2c(ncn2C2OC(COC(=O)CC)C(OC(=O)CC)C2OC(=O)CC)c(=O)[nH]1 (stereo unspecified),-11.6%,5.2%,18.5%,6.25%,6.8%,-7.3%
O=c1c2cnc3cc(Cl)ccc3c2[nH]n1-c1ccc(Cl)cc1,-1.3%,0.45%,1.85%,-2.55%,2.75%,2.9%
CN1CCCCC1CCO (stereo unspecified),-1.4%,6.7%,-11.2%,15.9%,3.25%,14.1%
O=c1c2cc3c(=O)n(O)c(=O)c3cc2c(=O)n1O,12.4%,-18.2%,-9.45%,6.75%,3.25%,-90.4%
C=C(CC(O)c1ccccc1)C(=O)Nc1ccccc1OC (stereo unspecified),25.9%,0.45%,13.3%,1.25%,6.3%,4.1%
O=C(Nc1cccc(Cl)c1)Oc1ccccc1,17.6%,4.45%,-4.3%,16.4%,15.3%,8.2%
Clc1ccc(-c2nc3ccccc3cc2N2CCCCC2)cc1,26.4%,1.45%,12.3%,-38.5%,-1.15%,-7.7%
CCCCOC(=O)C(=O)C(CC(C(=O)Cc1ccccc1)c1ccccc1)C(=O)C=C(C)C (stereo unspecified),-0.1%,-5.3%,-0.7%,-12.1%,27.2%,-18.2%
Fc1cccc(CSc2cnnc(SCc3cccc(F)c3)c2SCc2cccc(F)c2)c1,-14.8%,-7.1%,-13.7%,14.6%,-10.8%,-32%
CCC(C)C(NN)C(=O)O (stereo unspecified),0.7%,-5.55%,-22.4%,-24.6%,0%,-37.3%
COc1ccc(C(O)c2ccccn2)cc1 (stereo unspecified),-13.1%,-35.9%,-24%,-34.8%,-62.7%,-18.7%
O=C(C1C2C=CC(C2)C1C(=O)N1CCCCC1)N1CCCCC1 (stereo unspecified),2.5%,25.4%,13.2%,-1.8%,12.3%,11.5%
CN(N)c1cc(=O)n(C)c(=O)n1C,-1.35%,-1.2%,-10.7%,-45.1%,-3.05%,15.6%
Cc1ccc(-n2c(C)nc3c(c(C)c(C)n3-c3ccccc3)c2=N)cc1,4.1%,-0.75%,4.75%,-19%,15.4%,6.65%
CCOC(=O)N1CCNCCN(C(=O)OCC)CCNCC1,-3.95%,2.3%,-4.3%,0.7%,-4.5%,24.1%
C[C@]12CCC(=O)C(O)=C1CCC2=O,2.6%,-7.35%,-5.3%,-14.9%,3.8%,4.5%
CC1CC[P+](C)(c2ccccc2)c2ccccc21 (stereo unspecified),26%,15.7%,1.6%,-4.6%,2.75%,20.6%
Cc1cc(C(=O)O)c(C#N)c(=O)n1C,-1.55%,5.3%,-12.6%,-13.6%,-12%,8.55%
CN(C(=O)c1cccs1)C(=S)N1CCN(c2ccccn2)CC1,-84.2%,-57.6%,-2.4%,-11.8%,-7.85%,-29.6%
Cc1cc(C)nc(N)c1,3.75%,-11.8%,-0.4%,-21.8%,-3.25%,3.05%
